ssDAF12 agonist = activates DAF-12 receptor from parasite S. stercoralis | 370,000 tested, 1% active | AID 652126 | activation, % at 6.8 µM | HEK293 ssDAF-12/GRIP1 lit1-tk-luc reporter, luminescence; % of 3 µM dafachronic acid response;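 active = activation above the mean over all tested compounds plus 3 SD, cut at about 0.9% in these data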;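 also: 0% = DMSO-only wells and 100% = 3 µM delta7-dafachronic acid wells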
DAX1 inh-1 = inhibits human nuclear receptor DAX1. P51843. HEK293 Gal4-DAX1 luciferase reporter, luminescence. inhibition, % at 6.75 µM. 340,000 tested, 0.99% active. AID 504766;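 active = inhibition above the mean over all tested compounds plus 3 SD, cut at about 4.2% in these data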;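 also: 0% = DAX1-transfected cells with DMSO and 100% = empty-vector control cells with DMSO; inhibition shows as a rise in luminescence from relieved DAX1 repression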
hcDAF-12 act = activators of H. contortus DAF-12 nuclear receptor | 370,000 tested, 1.4% active | HEK293 hcDAF-12 lit1-tk-luc reporter, luminescence; 0% DMSO, 100% Δ7-dafachronic acid | activation, % at 6.8 µM;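 active = activation above the mean of all tested compounds plus 3 SD, cut at about 5.5% in these data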;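 also: 100% = response to 3 µM Δ7-dafachronic acid high control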
DAX1 inh-2 = DAX1 (NR0B1) inhibition, primary screen. HEK293T StAR-luciferase reporter, SF-1/DAX-1 repression relief. inhibition, % at 6.8 µM. 370,000 tested, 1.1% active. AID 652010;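 active = inhibition above the mean over all tested compounds plus 3 SD, cut at about 3.6% in these data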;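 also: 0% = DAX-1 cells with DMSO and 100% = cells lacking DAX-1 with DMSO; higher inhibition means more luminescence from relief of DAX-1 repression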
hgDAF-12 ag = agonists of H. glycines DAF-12 nuclear receptor. HEK293 GAL4-hgDAF12 UAS-luciferase reporter, agonist luminescence; normalized to butyrate control. activation, % at 6.8 µM. 370,000 tested, 1.8% active;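 active = activation above a cutoff set at the mean of all screened compounds plus 3 SD, cut at about 10% in these data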;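 also: 0% = DMSO wells and 100% = sodium butyrate wells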
DAX1 conf = NR0B1 (human) inhibition, confirmation | inhibition, % at 6.8 µM | shares compounds with DAX1 inh-2 | AID 652134 | HEK293T StAR-promoter luciferase reporter, SF-1/DAX-1 repression | 2,400 tested, 87% active;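 active = inhibition above the average of every tested compound plus 3 SD, cut at about 3.8% in these data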;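 also: 0% = DAX-1 cells with DMSO and 100% = no DAX-1 control cells with DMSO; active compounds raise luminescence by relieving repression of the StAR reporter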
Target sequence (P51843 whole entry, looked up): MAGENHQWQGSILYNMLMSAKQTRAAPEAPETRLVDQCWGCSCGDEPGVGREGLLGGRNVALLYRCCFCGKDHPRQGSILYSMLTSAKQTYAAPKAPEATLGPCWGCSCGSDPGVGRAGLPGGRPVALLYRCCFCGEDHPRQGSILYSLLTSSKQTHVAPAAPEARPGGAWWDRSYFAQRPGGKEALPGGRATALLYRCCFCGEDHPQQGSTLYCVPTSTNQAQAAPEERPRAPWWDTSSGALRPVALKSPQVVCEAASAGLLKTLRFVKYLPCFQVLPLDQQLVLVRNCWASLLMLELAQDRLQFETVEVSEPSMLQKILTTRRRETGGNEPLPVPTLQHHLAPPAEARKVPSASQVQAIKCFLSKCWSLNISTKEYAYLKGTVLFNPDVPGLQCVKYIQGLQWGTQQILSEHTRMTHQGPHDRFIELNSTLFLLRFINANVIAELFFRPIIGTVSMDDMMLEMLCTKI
SF1 mutant ctr = nonselective inhibitor or artifact in SF-1 mutant DAX1 counter-screen; 2,400 tested, 78% active; HEK293 StAR-luciferase, SF-1 AF2 mutant, luminescence; inhibition, % at 6.8 µM; AID 652136; shares compounds with DAX1 inh-2;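 active = inhibition above the mean of all tested compounds plus 3 SD, cut at about 3% in these data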;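 also: 0% = DAX-1 transfected cells with DMSO and 100% = cells without DAX-1 with DMSO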
Numbers without * were called inactive; · = not tested or not shown. In the library only some 4.1% were active in any assay of this set; here they are far more common.

SMILES	ssDAF12 agonist	DAX1 inh-1	hcDAF-12 act	DAX1 inh-2	hgDAF-12 ag	others
Cc1ccc(-c2cc(=O)c3ccccc3[nH]2)cc1	-0.9	3.0	1.1	0.1	3.7
Cc1cccc(NC(=O)C2CCCN2S(=O)(=O)c2cccc3cccnc23)c1C (stereo not drawn)	-1.9	·	-1.5	-0.4	-1.7
CC(=O)NC(C)(c1ccccc1)c1nc(-c2cccc(F)c2)cs1 (stereo not drawn)	-1.3	·	-1.7	-0.5	-1.9
O=C(Nc1nnc(-c2ccccc2)s1)c1ccccc1F	0.1	3.1	3.0	5.5*	10.6*	DAX1 conf=7.7*;SF1 mutant ctr=5.2*
CCc1ccc(C(=O)Nc2nc(C)cs2)s1	0.2	-1.3	3.7	15.6*	11.4*	DAX1 conf=9.9*;SF1 mutant ctr=6.1*
COc1ccc2cc(CCNC(=O)c3ccco3)c(=O)[nH]c2c1	-0.3	1.2	5.0	6.0*	11.4*	DAX1 conf=9.4*;SF1 mutant ctr=5.8*
COc1ccc(C(CNC(=O)c2cc3c(s2)CCC(C)C3)N2CCCC2)cc1 (stereo not drawn)	-1.0	0.1	-1.0	5.8*	1.2	DAX1 conf=5.8*;SF1 mutant ctr=3.0*
COc1ccc(C(=O)CSc2nccn2C)c(OC)c1	-0.3	1.1	2.7	6.9*	11.1*	DAX1 conf=5.5*;SF1 mutant ctr=2.6
COc1ccc(-c2cc3c(=O)n(CC(=O)NCc4cccnc4)ncn3n2)cc1	0.1	-1.1	6.1*	3.8*	10.7*
CC(=O)N/C(=C\c1ccccc1)C(=O)OCC(=O)c1ccccc1	-1.5	-0.6	0.2	-0.7	-0.5
O=C(Nc1ccc(F)cc1Cl)c1ccc2c(=O)n3c(nc2c1)CCC3	0.1	2.0	6.5*	8.8*	10.5*	DAX1 conf=8.6*;SF1 mutant ctr=5.7*
CC(=O)Nc1cccc(C(=O)OCC(=O)c2ccccc2Cl)c1	-0.4	2.8	4.5	5.1*	9.8	DAX1 conf=7.3*;SF1 mutant ctr=5.6*
CC(=O)CC[C@@H]1CC[C@]2(CCCN(S(=O)(=O)c3ccccc3)C2)O1	-1.3	·	4.9	0.7	-2.9
CC(=O)NS(=O)(=O)c1ccc(NS(=O)(=O)c2ccc3ccccc3c2)cc1	-1.3	4.7*	0.3	-0.1	-0.5
Clc1cccc(-c2nc3ccc(Br)cn3c2Cc2ccccc2)c1	-0.6	·	1.4	6.7*	4.5	DAX1 conf=4.6*;SF1 mutant ctr=1.2
Clc1ccc(-c2cn3cc(Br)ccc3n2)cc1Cl	3.0*	1.7	14.4*	8.0*	23.3*	DAX1 conf=12.6*;SF1 mutant ctr=5.2*
COc1cc(SC)ccc1C(=O)Nc1ccc(Cl)cn1	0.6	0.0	5.4	5.3*	12.2*	DAX1 conf=-1.6;SF1 mutant ctr=-3.6
COc1ccc(OC)c(Cc2nnc(CCC(=O)NC3C4CC5CC(C4)CC3C5)o2)c1 (stereo not drawn)	-1.1	-0.2	-0.8	0.0	-0.3
CC(c1ccccc1)n1cc(C(=O)N2CCCN(Cc3ccccc3)CC2)nn1 (stereo not drawn)	-1.5	·	-0.6	-1.1	-2.9
CCCCn1c(N)c(N(C)C(=O)c2ccc(Br)o2)c(=O)[nH]c1=O	-0.7	-0.2	1.3	4.6*	0.7	DAX1 conf=0.5;SF1 mutant ctr=1.9
Cc1ccc(C)c(S(=O)(=O)N2CCN(C(=O)c3cccnc3)CC2)c1	-1.2	0.0	-2.1	-0.6	-1.8
c1ccc2c(c1)CCCN2c1nc(N2CCOCC2)nc(N2CCOCC2)n1	-0.1	0.8	0.0	-1.0	0.2
Cc1ccc2nc(SCC(=O)N3CCOCC3)[nH]c2c1	0.0	0.7	2.4	2.7	8.2
CCN(C(=O)c1cc2c(=O)n3ccccc3nc2n1C)C1CCCCC1	-0.9	0.8	1.6	4.9*	4.5	DAX1 conf=4.6*;SF1 mutant ctr=2.8
CCOc1ccc2nc(NC(=O)CN3CCN(C)CC3)sc2c1	0.4	0.8	5.5	0.1	6.4
SMILES	ssDAF12 agonist	DAX1 inh-1	hcDAF-12 act	DAX1 inh-2	hgDAF-12 ag	others
Cc1nn(-c2ccccc2)c2sc(C(=O)NC3CCCC3)cc12	-1.4	·	-1.6	-2.1	-4.8
Cn1ccnc1SCC(=O)Nc1ccc2ccccc2c1	1.2*	0.3	5.0	5.7*	9.1	DAX1 conf=10.3*;SF1 mutant ctr=6.3*
CCN(CC)C(=O)O[C@H]1CC[C@@]23CCCN2C(=O)CCC[C@H]3[C@H]1C	-1.0	·	-1.7	·	-1.3
Cc1ccccc1Cn1cc(CN2[C@@H](CC(C)C)COc3cccc(F)c3S2(=O)=O)nn1	-1.6	·	-2.4	-0.8	0.8
CCc1nnc(NC(=O)c2ccc(C)o2)s1	-0.4	0.0	1.1	2.9	5.8
Cn1ccnc1SCC(=O)Nc1ccc(SC(F)F)cc1	0.1	0.9	1.7	6.2*	5.0	DAX1 conf=8.4*;SF1 mutant ctr=5.3*
CN1CCN(c2ccc(-c3cc(NC=O)c4ncc(-c5ccc(F)c(Cl)c5)n4c3)cc2)CC1	-0.1	·	2.9	-0.3	6.4
COc1ccc(-c2csc(-c3ccc(C(=O)O)cc3)n2)cc1	0.6	3.5	4.0	4.7*	11.7*	DAX1 conf=11.8*;SF1 mutant ctr=7.0*
O=c1oc2cc(O)ccc2cc1-c1nc2ccccc2o1	0.1	·	2.5	5.4*	8.8	DAX1 conf=6.4*;SF1 mutant ctr=3.3*
Cc1ccc2sc(-c3ccc(NC(=O)/C=C\C(=O)O)cc3)nc2c1	0.5	-1.8	6.2*	5.3*	12.0*	DAX1 conf=9.9*;SF1 mutant ctr=6.5*
CCn1c(=O)n(C)c2c(=O)n(C)c(=O)n(C)c21	-1.4	-0.6	-0.2	0.7	1.8
C[C@H]1CN[C@H](CCO)/C1=C\c1ccccc1	-1.3	1.1	0.5	-0.6	1.2
O=C(Nc1ccc(F)c(C(F)(F)F)c1)Nc1nnc(-c2ccncc2)s1	-0.6	·	-2.0	·	4.4
Cn1c(Cl)c(C(=O)Nc2ccccc2)c2ccccc21	0.2	-0.5	6.5*	0.4	3.1
CC(=O)Nc1sc2c(c1C(N)=O)CCC2	-0.8	-0.3	1.2	0.1	-0.4
O=C(CSc1nc2[nH]c(=O)cc(O)c2s1)Nc1ccc(Br)cc1	-1.1	1.0	-0.3	8.7*	-0.5	DAX1 conf=0.1;SF1 mutant ctr=0.2
CCC(O)(c1ccc(NC(=O)OC(C)(C)C)cc1)c1cc(OC)cc(OC)c1 (stereo not drawn)	-0.9	·	-2.1	-0.6	-4.5
COc1ccc2c(C)cc(=O)oc2c1	-1.2	0.4	-2.1	0.0	-1.0
Cc1cc(C(=O)Nc2nc3ccc(Cl)cc3s2)nn1C	0.0	·	3.8	1.4	10.9*
Cc1sc2nc(SCC(=O)Nc3ccc(Cl)c(C(=O)O)c3)[nH]c(=O)c2c1C	0.7	0.8	5.3	6.0*	17.1*	DAX1 conf=12.3*;SF1 mutant ctr=9.5*
CC(=O)N1CCC(C(=O)N2c3ccccc3N=C(c3ccc(C(F)(F)F)cc3)C2C(=O)NC2CCCC2)CC1 (stereo not drawn)	0.0	·	2.0	0.1	-0.6
O=C1c2ccccc2C(=O)N1CCCc1c[nH]c2ccc(Cl)cc12	-1.7	-0.1	-2.6	-0.2	1.2
CCOC(=O)c1sc(NC(=O)c2ccccc2OCC)nc1C	-1.4	0.1	-2.0	0.1	-0.9
O=C(N[C@H]1/C=C\[C@@H](O)CCCC1)OCc1ccccc1	0.6	3.1	4.8	7.6*	11.0*	DAX1 conf=10.6*;SF1 mutant ctr=9.1*
Cc1ccc(C(=O)CSc2nnc(N)s2)c(C)c1	1.0*	0.9	3.9	7.8*	12.9*	DAX1 conf=8.9*;SF1 mutant ctr=5.4*
Cc1ccc(-c2ccc(SCC(=O)NC3CCCC3)nn2)cc1	-1.2	0.7	-0.2	1.0	-0.1
S=C(NCCc1ccccc1)Nc1ncccn1	0.1	1.5	3.2	5.5*	8.4	DAX1 conf=3.9*;SF1 mutant ctr=2.8
O=C(COc1cccnc1[N+](=O)[O-])N1CCC(Cc2ccccc2)CC1	-1.2	0.2	-2.4	0.5	-0.2
CCOC(=O)c1sc(NC(=O)c2cncc(Br)c2)nc1C	-0.6	·	-1.0	0.4	2.1
